Hits are enriched below; roughly 8.9% of the tested compounds scored in any of these assays.
DRD3 agonist: qHTS of D3 Dopamine Receptor Agonist: qHTS; D(3) dopamine receptor (Homo sapiens), P35462; max activation, %; D3R DiscoveRx beta-arrestin cells, luminescence, 90 min; 410,000 tested, 0.58% active; AID 652048, 2013; in the data active = max activation above about 30%; also: 0% is about no effect
Target sequence (P35462 whole entry, looked up): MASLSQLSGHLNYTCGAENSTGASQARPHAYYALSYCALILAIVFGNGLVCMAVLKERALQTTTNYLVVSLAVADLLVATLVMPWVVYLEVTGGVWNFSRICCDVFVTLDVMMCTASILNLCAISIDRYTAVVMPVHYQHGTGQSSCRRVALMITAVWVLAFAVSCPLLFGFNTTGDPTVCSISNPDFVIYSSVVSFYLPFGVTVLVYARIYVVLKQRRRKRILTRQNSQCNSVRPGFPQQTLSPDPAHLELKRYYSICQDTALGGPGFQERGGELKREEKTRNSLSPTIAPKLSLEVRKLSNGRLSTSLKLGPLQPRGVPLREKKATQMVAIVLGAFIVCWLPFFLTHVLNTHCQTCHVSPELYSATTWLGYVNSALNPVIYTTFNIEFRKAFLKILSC
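Agonist mode: compounds and dopamine controls were applied to plated cells for 90 min at 37 degrees C after an overnight attachment at 1500 cells/well. Luminescent read-out followed 30 - 60 minutes at room temperature with DiscoveRx detection reagent.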
MCF10A rereplic: A quantitative high throughput screen for small molecules that induce DNA re-replication in MCF 10a normal breast cells | MCF 10A DNA re-replication, Hoechst nuclear intensity, 48 h | Potency, µM (series often up to 46.1 µM), inactives show at the highest dose activity, positive = re-replication, most hits filed as activators | 350,000 tested, 2.9% active | AID 624296, 2012; also: potency is read from the fitted curve at half-maximal effect; % of control where 0% means no effect; nearly all actives have a fitted effect of over 50% in size
KB-V1 cytotox: qHTS assay for MDR1-selective chemotherapeutics: Primary screen using the drug-selected MDR subline cells KB-V1 | 400,000 tested, 3.4% active | KB-V1 MDR cells viability, CellTiter-Glo, 72 h | Potency, µM (series often up to 46.1 µM), hits mostly cytotoxic | AID 1347076, 2019; also: potency is read from the fitted curve at half-maximal effect; % is scaled to controls: 0 for no effect and ±100 for the full control effect; nearly all actives have a fitted effect of over 60% in size
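Potencies derive from concentration-effect curves fitted to normalized luminescence (CellTiter-Glo) of KB-V1 cells treated for 72 h at 37 degrees C in phenol-red-free DMEM containing 10% FBS.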
SW480 rereplic: A quantitative high throughput screen for small molecules that induce DNA re-replication in SW480 colon adenocarcinoma cells; SW480 DNA re-replication, Hoechst DNA content imaging, 48 h; 340,000 tested, 1.8% active; AID 624297, 2012; Potency, µM (doses to about 46.1 µM), without a hit: at the top dose re-replication activation, most hits filed as activators; also: potency is read from the fitted curve at half-maximal effect; % of control where 0% means no effect; nearly all actives have a fitted effect of over 55% in size
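Treated cells incubate 48 hr (37 C, 5% CO2), are stained 40 min with Hoechst, and nuclear fluorescence is enumerated; a rise in nuclei with high DNA signal marks re-replication.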
KB-3-1 cytotox: qHTS assay for MDR1-selective chemotherapeutics: Primary screen using the parental adenocarcinoma cell KB-3-1 | KB-3-1 viability, CellTiter-Glo ATP luminescence, 72 h | Potency, µM (top dose mostly 46.1 µM), actives largely listed as cytotoxic | 400,000 tested, 1.4% active | AID 1347075, 2019; also: potency is read from the fitted curve at half-maximal effect; % is scaled to controls: 0 for no effect and ±100 for the full control effect; nearly all actives have a fitted effect of over 60% in size
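KB-3-1 cells, DMEM (no phenol red) + 10% FBS; compound by pin transfer, 72 h, 37 °C. Readout: CellTiter-Glo luminescence after 10 min. Data normalized, curve-fitted.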
DRD3 antagonist: qHTS of D3 Dopamine Receptor Antagonist: qHTS; D3R cells, DiscoveRx beta-arrestin luminescence, antagonist mode; hits give low values; max response, negative = inhibition, %; 360,000 tested, 2.5% active; AID 652054, 2013; in the data active = max response below about -50%; inconclusive = no clear call, values can overlap the other calls; also: % is scaled to controls: 0 for no effect and ±100 for the full control effect
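Cells plated overnight at 1500 cells/well, then exposed to library compounds with dopamine controls for 90 minutes at 37 degrees C. DiscoveRx reagent added for 30–60 minutes at room temperature; luminescence read, quantitative HTS format.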
The depositor's hits bear a star; ! = not active in a repeat. Unless noted, calls follow the shape of the dose curve; as a rule, active = well fitted curve in the direction sought with a large enough effect; inconclusive = small, poorly fitted or top-dose-only effect, or another doubt; inactive = no such curve, though single readings can be large; an effect the other way counts as inactive or inconclusive.

How did COc1ccc(S(=O)(=O)NCC(c2ccco2)S(=O)(=O)c2ccc(C)cc2)cc1C (stereo not drawn) do in these assays?
DRD3 agonist: 0.7

Results for C=CCn1c(SCC(=O)NCc2ccco2)nnc1-c1ccc2ccccc2n1 ?
DRD3 agonist: 0.6; MCF10A rereplic: 7.1%; KB-V1 cytotox: 7.31µM*; SW480 rereplic: -2.4%; KB-3-1 cytotox: inactive; DRD3 antagonist: -8.6

What do the screens show for `Cn1c(SCc2ccc(F)cc2)nnc1-c1cccs1`?
DRD3 agonist: 7.6; MCF10A rereplic: 0.8%; KB-V1 cytotox: 16.4µM*; SW480 rereplic: 0.1%; KB-3-1 cytotox: inactive; DRD3 antagonist: -19.2

How did O=C(Nc1nc(-c2ccc(Cl)cc2)cs1)NC1CCCCC1 do in these assays?
DRD3 agonist: -2.3; MCF10A rereplic: inconclusive; KB-V1 cytotox: 13µM*; KB-3-1 cytotox: inconclusive; DRD3 antagonist: -15.3

What do the screens show for `O=C(c1ccc(N2CCN(C(=O)c3ccccc3Br)CC2)cc1)c1cccc(F)c1`?
DRD3 agonist: 4.5; MCF10A rereplic: inconclusive; KB-V1 cytotox: 5.8µM*; SW480 rereplic: 12.4%; KB-3-1 cytotox: inconclusive; DRD3 antagonist: 89.3

How did FC(F)(F)c1cccc(-n2cc(-c3ccccc3)c3c(N4CCCCC4)ncnc32)c1 do in these assays?
DRD3 agonist: 13.1

What do the screens show for `O=C(NCCC1=CCCCC1)c1[nH]c(C(F)(F)F)nc1-c1ccccc1`?
DRD3 agonist: 112.2*; KB-V1 cytotox: inconclusive; KB-3-1 cytotox: inconclusive; DRD3 antagonist: -6.1

Results for COc1ccccc1Nc1nc(N)nc(-c2cc3ccccc3o2)n1 ?
DRD3 agonist: 10.9; MCF10A rereplic: inconclusive; KB-V1 cytotox: inconclusive; SW480 rereplic: inconclusive; KB-3-1 cytotox: inactive; DRD3 antagonist: 6.2

What do the screens show for `C[C@H](CO)N1C[C@H](C)[C@@H](CN(C)C(=O)Nc2ccc(C(F)(F)F)cc2)Oc2c(NC(=O)Nc3ccccc3)cccc2C1=O`?
DRD3 agonist: 0.4; MCF10A rereplic: inconclusive; KB-V1 cytotox: inactive; SW480 rereplic: 18.2%; KB-3-1 cytotox: inconclusive; DRD3 antagonist: 7.8

What do the screens show for `COc1cc(/C=N/Nc2ccc(Cl)nn2)cc(OC)c1O`?
DRD3 agonist: 2.7; MCF10A rereplic: -3.6%; KB-V1 cytotox: inactive; SW480 rereplic: -14.5%; KB-3-1 cytotox: inactive; DRD3 antagonist: 6.0

What do the screens show for `CCN(CC)S(=O)(=O)c1cc(NC(=O)C(C)OC(=O)c2[nH]c(C)c(C(C)=O)c2C)ccc1C` (stereo not drawn)?
DRD3 agonist: -11.3; MCF10A rereplic: inconclusive; KB-V1 cytotox: 20.6µM*; SW480 rereplic: 4.2%; KB-3-1 cytotox: inconclusive; DRD3 antagonist: -1.3

Results for O=C(CN1C(=O)/C(=C\c2cccc(Cl)c2)Sc2ccccc21)NCCCN1CCOCC1 ?
DRD3 agonist: -13.0; MCF10A rereplic: 20.6µM*; KB-V1 cytotox: inactive; SW480 rereplic: inconclusive; KB-3-1 cytotox: inactive; DRD3 antagonist: inconclusive

What do the screens show for `O=C(Nc1ccc(C(=O)N2CCCC2)cc1)c1cc(F)c(F)cc1Cl`?
DRD3 agonist: 4.4; KB-V1 cytotox: inactive; KB-3-1 cytotox: inactive; DRD3 antagonist: -4.7

What do the screens show for `O=C(Nc1cccc(O)c1)c1noc2c1CCc1ccccc1-2`?
DRD3 agonist: 4.3; MCF10A rereplic: -1.3%; KB-V1 cytotox: 23.1µM*!; SW480 rereplic: 3.3%; KB-3-1 cytotox: inactive; DRD3 antagonist: 15.9

How did C/C(=N\NC(N)=S)c1ccc2c(c1)OCCO2 do in these assays?
DRD3 agonist: -6.4; MCF10A rereplic: 0.3%; KB-V1 cytotox: inconclusive; SW480 rereplic: -9.1%; KB-3-1 cytotox: inconclusive; DRD3 antagonist: -9.9

Results for Cc1cc(C)c(C)c(OCC(O)CN2CCN(c3ccccn3)CC2)c1 (stereo not drawn) ?
DRD3 agonist: 62.7*; MCF10A rereplic: 4.1%; KB-V1 cytotox: inactive; SW480 rereplic: -4.3%; KB-3-1 cytotox: inactive; DRD3 antagonist: -20.2

Results for NC(=O)C1CCN(C(=O)CSc2nc3ccccc3[nH]2)CC1 ?
DRD3 agonist: 5.4; MCF10A rereplic: -0.6%; KB-V1 cytotox: inactive; SW480 rereplic: -0.1%; KB-3-1 cytotox: inactive; DRD3 antagonist: 14.5

What do the screens show for `COc1ccc(NC(=O)Nc2nnc(N3CCCCCC3)s2)c(OC)c1`?
DRD3 agonist: -2.2; KB-V1 cytotox: inactive; KB-3-1 cytotox: inactive

How did Cc1ccc2nc(SCc3cccc([N+](=O)[O-])c3)nc(C)c2c1 do in these assays?
DRD3 agonist: 8.2; MCF10A rereplic: inconclusive; KB-V1 cytotox: inconclusive; SW480 rereplic: 0.6%; KB-3-1 cytotox: inactive; DRD3 antagonist: -0.7

Results for Cc1ccc(Cl)cc1N1CCN(S(=O)(=O)c2ccc3c(c2)CC(=O)N3C)CC1 ?
DRD3 agonist: 68.6*!; MCF10A rereplic: -6.6%; KB-V1 cytotox: inconclusive; SW480 rereplic: -11.5%; KB-3-1 cytotox: inactive; DRD3 antagonist: -14.2

What do the screens show for `Cc1ccc(C)c(NC(=O)CN2CCCN(Cc3cccc(Cl)c3)S2(=O)=O)c1`?
DRD3 agonist: -1.3; KB-V1 cytotox: inconclusive; KB-3-1 cytotox: inactive

How did C#CCN1CCc2onc(-c3ccc(Br)cc3)c2C1=O do in these assays?
DRD3 agonist: 7.7; KB-V1 cytotox: 18.4µM*; KB-3-1 cytotox: inconclusive; DRD3 antagonist: 3.9

How did O=C(c1cccnc1)N1C2CCC1CC(O)(c1ccc(F)cc1)C2 (stereo not drawn) do in these assays?
DRD3 agonist: -27.8; MCF10A rereplic: -10.6%; KB-V1 cytotox: inactive; SW480 rereplic: -0.2%; KB-3-1 cytotox: inactive; DRD3 antagonist: -57.0*

How did C/C(NCCc1ccc(O)cc1)=C1/CCOC1=O do in these assays?
DRD3 agonist: 44.9*; KB-V1 cytotox: inactive; KB-3-1 cytotox: inconclusive; DRD3 antagonist: 6.0

How did COCCNc1nc(CSc2ccccc2)nc2sc(C)c(C)c12 do in these assays?
DRD3 agonist: -3.4; MCF10A rereplic: inconclusive; KB-V1 cytotox: 10.3µM*; SW480 rereplic: -0.4%; KB-3-1 cytotox: inactive; DRD3 antagonist: -14.2

Results for CCOC(=O)c1c(C)[nH]c(C(=O)OCc2ccccc2)c1C ?
DRD3 agonist: 8.2; MCF10A rereplic: -0.5%; KB-V1 cytotox: inactive; SW480 rereplic: -8.5%; KB-3-1 cytotox: inactive; DRD3 antagonist: 16.7

What do the screens show for `Cc1ccc2c(c1)c1c(n2CC(O)CN2CCCCC2C)CCCC1` (stereo not drawn)?
DRD3 agonist: -4.0; MCF10A rereplic: inconclusive; KB-V1 cytotox: inactive; SW480 rereplic: 18.4µM*; KB-3-1 cytotox: inconclusive; DRD3 antagonist: 20.8

Assay outcomes from PubChem BioAssay.
